Assay results from PubChem BioAssay (Tox21).
Inconclusive results are not listed. Where a call stands in place of a potency, no number is given. The source made the active and inactive calls. Unless noted, calls come from the whole dose curve; as a rule, active = well fitted curve in the direction sought with a large enough effect in the repeat runs; inconclusive = weak or mixed curves; inactive = no such curve, though single readings can be large; an effect the other way counts as inactive or inconclusive.

Columns and labels:
[1] = qHTS assay to identify small molecule antagonists of the glucocorticoid receptor (GR) signaling pathway - cell viability counter screen (AID 720693); note: nearly all actives have a fitted effect of over 55% in size
[2] = qHTS assay for identifying genotoxic compounds that show differential cytotoxicity against isogenic chicken DT40 cell lines with known DNA damage response pathways - wild type cell line (AID 743012); note: nearly all actives have a fitted effect of over 60% in size; note: potency is the fitted concentration of half-maximal effect
How it was run: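 Wild-type DT40 cells (300/well) exposed to compounds for 40 hours at 37 C/5% CO2. Viability read by CellTiter-Glo luminescence after 30 min at room temperature.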

[3] = qHTS assay to identify small molecule antagonists of the androgen receptor (AR) signaling pathway - cell viability counter screen (AID 743033; note: nearly all actives have a fitted effect of over 45% in size)
[4] = qHTS assay to identify small molecule antagonists of the androgen receptor (AR) signaling pathway using the MDA cell line - cell viability counter screen (AID 743041; note: nearly all actives have a fitted effect of over 45% in size)
How it was run: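 MDA-kb2 AR-luc human breast carcinoma cells (MMTV-luciferase, AR/GR responsive) were treated with compounds plus R1881 agonist for 16 h at 37 °C. Viability was read as CellTiter-Fluor fluorescence in the same wells as the reporter assay.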

[5] = qHTS assay to identify small molecule antagonists of the thyroid receptor (TR) signaling pathway - cell viability counter screen (AID 743064); note: nearly all actives have a fitted effect of over 50% in size
How it was run: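 Compounds were tested on GH3.TRE-Luc cells in the presence of T3 at 1 nM final. Following 23.5 h at 37 °C, cell viability was quantified by CellTiter-Fluor.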

[6] = qHTS assay to identify small molecule antagonists of the thyroid receptor (TR) signaling pathway (AID 743065); note: series mostly up to about 70 µM; nearly all actives have a fitted effect of over 55% in size
How it was run: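 GH3.TRE-Luc rat pituitary cells carrying two TR response elements driving luciferase were plated for 4 h, given compound plus 1 nM T3 (final), and incubated 23.5 h at 37 C. ONE-Glo luminescence measured reporter inhibition; CellTiter-Fluor fluorescence tracked cytotoxicity.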

[7] = qHTS assay for identifying genotoxic compounds that show differential cytotoxicity against isogenic chicken DT40 cell lines with known DNA damage response pathways - Rad54/Ku70 mutant cell line (AID 743015); note: nearly all actives have a fitted effect of over 60% in size; note: potency is the fitted concentration of half-maximal effect
[8] = biological target: Androgen receptor (Homo sapiens) (UniProt P10275); test: qHTS assay to identify small molecule antagonists of the androgen receptor (AR) signaling pathway (AID 743035; active = well fitted inhibition curve with a large enough effect in the signal ratio in the repeat runs, not every such curve was filed as active; the % refers to the signal ratio)
Sequence of Androgen receptor (Homo sapiens) (P10275 whole entry, looked up): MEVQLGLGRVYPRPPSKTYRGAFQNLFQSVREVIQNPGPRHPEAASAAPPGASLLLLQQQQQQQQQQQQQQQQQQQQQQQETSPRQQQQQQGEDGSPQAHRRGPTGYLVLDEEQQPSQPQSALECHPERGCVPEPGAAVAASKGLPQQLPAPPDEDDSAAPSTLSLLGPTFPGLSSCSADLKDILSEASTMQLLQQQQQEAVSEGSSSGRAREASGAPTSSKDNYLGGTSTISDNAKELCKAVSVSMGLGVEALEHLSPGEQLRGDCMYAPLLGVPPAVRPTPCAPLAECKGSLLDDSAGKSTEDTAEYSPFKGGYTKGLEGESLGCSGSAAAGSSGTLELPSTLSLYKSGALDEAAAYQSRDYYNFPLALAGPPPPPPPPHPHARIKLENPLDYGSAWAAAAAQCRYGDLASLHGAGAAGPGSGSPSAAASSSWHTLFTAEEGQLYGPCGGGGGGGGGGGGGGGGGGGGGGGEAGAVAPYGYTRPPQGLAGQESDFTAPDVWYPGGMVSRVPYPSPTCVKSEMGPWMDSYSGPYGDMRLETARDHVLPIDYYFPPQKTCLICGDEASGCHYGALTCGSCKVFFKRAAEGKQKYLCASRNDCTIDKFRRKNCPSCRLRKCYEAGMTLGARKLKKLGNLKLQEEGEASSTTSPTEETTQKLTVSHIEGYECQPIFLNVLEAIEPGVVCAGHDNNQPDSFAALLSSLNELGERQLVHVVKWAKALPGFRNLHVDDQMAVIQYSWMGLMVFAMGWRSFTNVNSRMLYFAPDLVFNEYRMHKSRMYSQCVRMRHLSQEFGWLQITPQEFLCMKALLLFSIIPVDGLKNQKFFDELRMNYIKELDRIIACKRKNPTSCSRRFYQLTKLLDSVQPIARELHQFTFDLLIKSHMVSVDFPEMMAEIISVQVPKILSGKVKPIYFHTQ
How it was run: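 HEK293 cells stably carrying UAS-beta-lactamase reporter, 2,000/well, given compounds plus R1881 agonist and incubated 16 h at 37C. LiveBLAzer B/G FRET substrate then added for 2 h at room temperature before fluorescence reading.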

[9] = biological target: Androgen receptor (Homo sapiens) (UniProt P10275); test: qHTS assay to identify small molecule agonists of the androgen receptor (AR) signaling pathway using the MDA cell line (AID 743040; note: nearly all actives have a fitted effect of over 20% in size)
How it was run: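 MDA-kb2 breast carcinoma cells stably carrying an MMTV-driven luciferase reporter (AR- and GR-responsive) were seeded and held 5 h at 37C, 0% CO2, then exposed to compounds in DMSO for 16 h. Luminescence was read 30 min after ONE-Glo addition.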

Structure (SMILES) | Potency [1] | Potency [2] | Potency [3] | Potency [4] | Potency [5] | Potency [6] | Potency [7] | Potency [8] | outcome [9]
COc1ccc(C(=O)c2ccc(C)cc2)c(O)c1 | inactive | inactive | inactive | inactive | inactive | inactive | – | – | –
CC(C)(C)NCC(O)COc1ccc(NC(=O)NC2CCCCC2)cc1 (stereo not given) | inactive | 29.8 µM (active) | inactive | inactive | – | – | 26.6 µM (active) | – | –
COc1ccc(/C=C/c2cc(OC)cc(=O)o2)cc1 | inactive | inactive | inactive | – | – | inactive | inactive | – | –
CC(=O)S[C@H](C(=O)N[C@H]1Cc2ccccc2[C@H]2CCC[C@@H](C(=O)O)N2C1=O)C(C)C | inactive | inactive | inactive | inactive | inactive | inactive | – | – | –
CCCc1ccc(OC)cc1 | inactive | inactive | inactive | – | – | – | inactive | inactive | inactive
C[C@H]1C[C@H]2[C@@H]3CCC4=CC(=O)C=C[C@]4(C)[C@@]3(F)[C@@H](O)C[C@]2(C)[C@@]1(O)C(=O)COP(=O)(O)O | inactive | inactive | inactive | inactive | – | inactive | inactive | – | –
COc1ccc(CN(CCN(C)C)c2ncccn2)cc1 | inactive | inactive | inactive | inactive | inactive | inactive | – | – | –
